Test [1] is described as follows: NCI Yeast Anticancer Drug Screen. Data for the rad50 strain (AID 155).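 Further: 0% = growth of vehicle-only cultures of the same strain.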 Particulars: S. cerevisiae rad50 strain growth inhibition; at 50.0 µM; hits give high values. The method, boiled down:
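Yeast carrying a defined DNA repair defect were exposed to test compounds, and growth was compared with vehicle-treated controls to give percent inhibition.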

Test [2] is described as follows: NCI Yeast Anticancer Drug Screen. Data for the mec2-1 strain (AID 157). Particulars: S. cerevisiae mec2-1 strain, at 50.0 µM, hits give high values. A digest of the protocol:
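Using mec2-1 yeast: add compound, measure growth, express inhibition versus vehicle-treated cultures.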

The nature of test [3]: NCI Yeast Anticancer Drug Screen. Data for the sgs1 mgt1 strain (AID 161).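 Further: 0% = growth of cultures given vehicle only.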 Particulars: S. cerevisiae sgs1 mgt1 strain, at 50.0 µM, hits give high values. A digest of the protocol:
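Yeast cells carrying a defined DNA-repair defect were exposed to test compounds. Growth inhibition was measured relative to vehicle-treated controls.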

Test [4] is described as follows: NCI Yeast Anticancer Drug Screen. Data for the cln2 rad14 strain (AID 165).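 Further: 0% = growth equal to vehicle treated cultures.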 Particulars: S. cerevisiae cln2 rad14 strain, at 50.0 µM, hits give high values. The method, boiled down:
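Yeast strain cln2 rad14, bearing defects in cell cycle control and DNA repair, serves as the test system; values reflect growth inhibition compared with vehicle.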

Test [5] can be described thus: NCI Yeast Anticancer Drug Screen. Data for the bub3 strain (AID 167). Particulars: S. cerevisiae bub3 mutant strain, at 50.0 µM, hits give high values. The method, boiled down: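 Compounds were applied to a genetically altered yeast strain carrying a cell-cycle control defect. Growth inhibition was scored against vehicle-treated controls.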
Test [6] in a line: NCI Yeast Anticancer Drug Screen. Data for the mlh1 rad18 strain (AID 175). Particulars: S. cerevisiae mlh1 rad18 strain growth inhibition; at 50.0 µM; hits give high values. A digest of the protocol:
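Steps: expose repair-defective yeast to compound; measure growth; express inhibition against vehicle-treated controls.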

This is part of a sample that, as a whole, favours compounds with a hit. Of some 79,000 tested, about 15% had one in any assay. A number with no mark means an inactive call. Activity calls are given as the source filed them. No stated cut-off is given here; in the data, active means growth inhibition above about 70%; inactive means the rest.

With `CCC(=O)OC1CCC(OC(=O)CC)CC1` (stereo not given), the growth inhibition in test [1] was 7.3%; in test [2] it was 9.8%; in test [3], 2.45%; in test [4], -1.9%; in test [5], -6.05%; in test [6] it was -6.2%.
`COC(=O)/C(=C\SCc1ccccc1)NC(C)=O`: the growth inhibition was 0.45% in test [1]; 6.7% in test [2]; -1.55% in test [3]; -7.7% in test [4]; -24.2% in test [5]; -20.8% in test [6].
With `CCNC(=O)NCCN1CCOCC1`, the growth inhibition in test [1] was -3.55%; in test [2], -8%; in test [3], -3.1%; in test [4], -75%; in test [5], 7.05%; in test [6], -2%.
Take `CC1(C)OC2OC(CNC(=O)c3ccccc3)C(O)C2O1` (stereo not given): the growth inhibition was -9.05% in test [1]; -4.4% in test [2]; 3.05% in test [3]; -3.1% in test [4]; -10.3% in test [5]; -18.8% in test [6].
For `CCCCc1ccc2nc3cc4ccccc4cc3nc2c1`, the growth inhibition in test [1] is 12.8%; in test [2], 51.1%; in test [3] it was 32.6%; in test [4], -16%; in test [5], 20.6%; in test [6] it was 7.6%.
`CCCc1cc(C)cc(N=Cc2ccccc2)c1O`: the growth inhibition was 96.6% (active) in test [1]; 97.6% (active) in test [2]; 93.8% (active) in test [3]; 97.8% (active) in test [4]; 97% (active) in test [5]; 97.2% (active) in test [6].
For the compound `Clc1c(Cl)c2ccccc2c2ccccc12`, the growth inhibition in test [1] was 10.1%; in test [2] it was -8.4%; in test [3], 11.3%; in test [4], 8.85%; in test [5], 32.5%; in test [6], 4.85%.
Regarding `CCC(C(N)=O)C(C)(C)C` (stereo not given), the growth inhibition in test [1] was -0.15%; in test [2], -12.2%; in test [3], -4.7%; in test [4] it was 7.3%; in test [5] it was 12.3%; in test [6] it was -1.2%.
As for `O=C1c2ccccc2C(=O)c2c(Nc3ccc4c5c(cccc35)C(=O)c3ccccc3-4)cccc21`, the growth inhibition in test [1] was 23.1%; in test [2] it was 6.25%; in test [3], -14.2%; in test [4] it was -31.7%; in test [5] it was -8.4%; in test [6], 13.2%.
Turning to `O=c1cc(CC(O)(c2ccccc2)c2ccccc2)cc[nH]1`, the growth inhibition in test [1] is 16.1%; in test [2], 3.8%; in test [3] it was -4.65%; in test [4], -10.8%; in test [5], -0.35%; in test [6], -1%.
For the compound `OC1C(O)C2CC1C1C2C2(Cl)CC1(Cl)C(Cl)=C2Cl` (stereo not given), the growth inhibition was 7.6% in test [1]; -1.55% in test [2]; 1.5% in test [3]; -1.35% in test [4]; -6.1% in test [5]; 14.3% in test [6].
Consider `CC(=O)OCCOCNC(=S)N/N=C/c1ccccn1`, for which the growth inhibition in test [1] is 24.2%; in test [2], 26%; in test [3] it was -8.35%; in test [4], 6.7%; in test [5], 12.6%; in test [6], 45.6%.
With `CC(=O)C(CCC#N)(CCC#N)C(=O)Nc1ccccc1`, the growth inhibition in test [1] was -9%; in test [2] it was 10.5%; in test [3], 3.35%; in test [4] it was -6%; in test [5] it was -2.05%; in test [6], -21.5%.
With `O=C1C(Br)=CC(Br)=C/C1=N/Br`, the growth inhibition in test [1] is 70.6% (active); in test [2], 61.5%; in test [3], 85.2% (active); in test [4], 61.1%; in test [5] it was 70% (active); in test [6] it was 78.5% (active).
For `O=C(c1ccccc1)c1ccc(C(=O)c2ccccc2)cc1`, the growth inhibition in test [1] was -0.35%; in test [2] it was -1.85%; in test [3], -19.2%; in test [4], -6.15%; in test [5] it was -9.35%; in test [6], -19.3%.
Consider `O=C1C=CC(=O)c2c1c1c(c3c2C2c4ccccc4C3c3ccccc32)C2c3ccccc3C1c1ccccc12`, for which the growth inhibition was -13.5% in test [1]; -16.1% in test [2]; 19.9% in test [3]; -8.25% in test [4]; -5.75% in test [5]; 12.7% in test [6].
On to `COc1cccc(NC(=O)CSc2nnc(Cc3ccccc3)o2)c1`, for which the growth inhibition in test [1] is -18.8%; in test [2], -11.9%; in test [3] it was -20.8%; in test [4], -8.2%; in test [5] it was -12.4%; in test [6] it was -36.5%.
As for `CC(=O)Oc1cc(C(F)(F)F)ccc1C(=O)OC1(C)OC(=O)c2ccc(C(F)(F)F)cc2O1` (stereo not given), the growth inhibition in test [1] was -34.1%; in test [2], -12.9%; in test [3] it was -21.4%; in test [4], -2.85%; in test [5], -13.9%; in test [6] it was -16.9%.
Take `Cn1c(=O)c2c(nc(NCCNc3nc4c(c(=O)n(C)c(=O)n4C)n3C)n2C)n(C)c1=O`: the growth inhibition was 1.85% in test [1]; -3.35% in test [2]; -46.2% in test [3]; -25.1% in test [4]; -20.8% in test [5]; -31.7% in test [6].
On to `COC(=O)C1(C2(C(=O)OC)NC(C)=C(c3ccccc3)C(=O)O2)NC(C)=C(c2ccccc2)C(=O)O1` (stereo not given), for which the growth inhibition is 15.2% in test [1]; -7.3% in test [2]; -6.95% in test [3]; 8.3% in test [4]; -5.15% in test [5]; 15% in test [6].
On to `CCN(CC)N=Nc1ccc(S(N)(=O)=O)cc1`, for which the growth inhibition was 8.25% in test [1]; 12.6% in test [2]; 16.1% in test [3]; 38% in test [4]; -5.1% in test [5]; 14.6% in test [6].
Turning to `CCc1cc(-c2cc(CC)on2)no1`, the growth inhibition in test [1] was -3.3%; in test [2], -14.9%; in test [3] it was -12.4%; in test [4], -1.15%; in test [5], -19.2%; in test [6] it was 1.4%.
In the case of `CCOC(=O)C1C/C2=C(/CCCCCCCCCC2)SCCCS1` (stereo not given), the growth inhibition in test [1] was 4.35%; in test [2], 5.2%; in test [3], -9%; in test [4], 2.15%; in test [5], -13.7%; in test [6] it was -23.7%.
Regarding `CCC(=O)Nc1cccc2ccccc12`, the growth inhibition in test [1] is 5.1%; in test [2], -12.7%; in test [3], -10.9%; in test [4], -92.4%; in test [5], -5.95%; in test [6] it was -3.1%.
Turning to `Oc1ccc(Br)cc1/C=N\NC(=S)Nc1ccc2cn[nH]c2c1`, the growth inhibition in test [1] was 47.1%; in test [2], 23.9%; in test [3] it was 47.8%; in test [4], 24.9%; in test [5], 2.1%; in test [6], 40.4%.
For `COc1cc(-c2cc(O)c(-c3ccc4ccccc4n3)c(=O)[nH]2)cc(OC)c1OC`, the growth inhibition in test [1] is 6.75%; in test [2], 14.6%; in test [3], 1.6%; in test [4], 11.8%; in test [5], -27.1%; in test [6], 23.4%.
For the compound `CC/C(N)=N\OC(=O)c1ccccc1`, the growth inhibition is 14.3% in test [1]; -4.75% in test [2]; -4.45% in test [3]; -44.4% in test [4]; 2.8% in test [5]; -5% in test [6].
`Nc1c[nH]c(=S)s1`: the growth inhibition in test [1] is 36.9%; in test [2], 18.8%; in test [3], 54.7%; in test [4], 0.9%; in test [5], 39.6%; in test [6], 51.2%.
`COc1cc(C(=O)O)ccc1OS(=O)(=O)O`: the growth inhibition in test [1] is -17.4%; in test [2], -62.5%; in test [3], -10.7%; in test [4], -21.6%; in test [5], -11%; in test [6] it was -31.3%.
In the case of `CC1=C(C)C(=O)c2c(OC(=O)c3ccccc3)ccc(OC(=O)c3ccccc3)c2C1=O`, the growth inhibition in test [1] is -18.8%; in test [2] it was 7.7%; in test [3] it was 19.3%; in test [4], -18.7%; in test [5], -1.2%; in test [6], -13.8%.
As to `O=c1cnn(C2OC(C(O)CO)C(O)C2O)c(=O)[nH]1` (stereo not given), the growth inhibition is -6.9% in test [1]; -81.5% in test [2]; -8.75% in test [3]; -27.6% in test [4]; -11.2% in test [5]; -18.4% in test [6].
For the compound `O=[N+]([O-])c1ccccc1-c1ccccc1[N+](=O)[O-]`, the growth inhibition in test [1] is 24.7%; in test [2], 16.3%; in test [3] it was 33.8%; in test [4] it was 10%; in test [5], -24.4%; in test [6] it was -10.8%.
On to `CC(=O)OC1OC(c2ccoc2)C[C@@]12C1CCC3O[C@]3(C)[C@]1(C)C[C@H](OC(C)=O)[C@H]2C` (stereo not given in full), for which the growth inhibition was -0.5% in test [1]; -14.5% in test [2]; -41.5% in test [3]; -13.6% in test [4]; -32.1% in test [5]; -13.2% in test [6].
Regarding `CCOc1ccc(C2OCC(C)O2)cc1OC` (stereo not given), the growth inhibition is 13.2% in test [1]; 13.6% in test [2]; 2.3% in test [3]; 10.3% in test [4]; -0.5% in test [5]; 11.7% in test [6].
Take `Oc1c(Br)cc(CN(Cc2cc(Br)c(O)c(Br)c2)C2CCCCC2)cc1Br`: the growth inhibition in test [1] is -2.75%; in test [2] it was -6.5%; in test [3] it was -21.3%; in test [4] it was -15.7%; in test [5], -23.1%; in test [6], 5.4%.
Turning to `Cc1ccc(C(=O)N/N=C/c2c(O)ccc3ccccc23)cc1`, the growth inhibition in test [1] is -4.7%; in test [2], 20.7%; in test [3], 9.95%; in test [4] it was -24.9%; in test [5], 38.5%; in test [6], 27.1%.
Turning to `COC(=O)CC1(O)C(C=C(C)C)C(C(=O)OC)C(=O)C(C(=O)OC)C1C(=O)OC` (stereo not given), the growth inhibition in test [1] is -10.8%; in test [2], -7.15%; in test [3], -28.9%; in test [4], -3.5%; in test [5] it was -32.2%; in test [6], -1.25%.
Consider `O=c1c2ccccc2c(=O)n2n1CC=CC2`, for which the growth inhibition in test [1] was -6.45%; in test [2], -4.2%; in test [3], -1.75%; in test [4] it was -15.2%; in test [5], -2.75%; in test [6] it was -1.9%.
`COc1cc(NCCN=C(N)NC#N)c2ncccc2c1`: the growth inhibition is 0.95% in test [1]; 4.75% in test [2]; -0.7% in test [3]; -18.4% in test [4]; -15.4% in test [5]; 2.6% in test [6].
In the case of `COP(=O)(OC)C(Cc1cn(C(C)=O)c2ccccc12)C(=O)O` (stereo not given), the growth inhibition in test [1] is -53.3%; in test [2], -69.5%; in test [3] it was -56.8%; in test [4], -25.1%; in test [5], -27.4%; in test [6], -37.5%.

For the origin of these results see PubChem BioAssay (NCI).
